Assay outcomes as filed in PubChem.
Only some compounds are listed: those with a hit (about 2.4% of all), similar ones and a draw of the others.
CHO-K1 Ca ag: counter-screen for M1 agonists: effect in parental CHO-K1 cells; Fluo-8 calcium fluorescence; scaled to maximal ATP response, vehicle zero; activation, % at 3 µM; hit rate 0.48% among 360,000; AID 602248, 2012; in the data active = activation above about 15%;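 note: untransfected CHO-K1 host cells lacking M1 receptor as counterscreen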
M1 ag: human M1 muscarinic receptor agonists, primary screen, Fluo-8 calcium fluorescence, CHO-K1 cells, HTS. activation, % at 3 µM. Muscarinic acetylcholine receptor M1 (Homo sapiens), P11229. CHO-K1 hM1, agonist mode; 0% DMSO, 100% acetylcholine EC100. AID 588814, 2011. hit rate 0.33% among 360,000;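 active = activation above the run's mean compound activation plus 3 SD, cut at about 16% in these data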;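 note: peak over basal fluorescence ratio within a 140 s kinetic read after compound addition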
Target sequence (P11229 whole entry, looked up): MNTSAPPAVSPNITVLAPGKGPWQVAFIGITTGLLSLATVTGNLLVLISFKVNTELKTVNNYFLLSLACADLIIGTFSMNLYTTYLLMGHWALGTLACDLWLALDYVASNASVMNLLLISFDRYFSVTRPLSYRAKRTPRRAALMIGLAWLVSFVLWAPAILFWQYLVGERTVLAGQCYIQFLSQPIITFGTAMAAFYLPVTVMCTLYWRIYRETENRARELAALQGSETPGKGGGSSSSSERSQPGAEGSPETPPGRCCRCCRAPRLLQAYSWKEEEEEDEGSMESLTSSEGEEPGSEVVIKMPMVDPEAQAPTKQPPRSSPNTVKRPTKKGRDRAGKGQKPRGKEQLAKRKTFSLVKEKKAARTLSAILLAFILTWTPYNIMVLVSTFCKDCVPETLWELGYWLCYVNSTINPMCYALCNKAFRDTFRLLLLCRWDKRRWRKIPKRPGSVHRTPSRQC
M1 antag: human M1 muscarinic receptor antagonists, primary screen, CHO-K1 cells, Fluo-8 calcium fluorescence, 1536-well; Muscarinic acetylcholine receptor M1 (Homo sapiens), P11229; CHO-K1 hM1, ACh EC80 antagonist; AID 588852, 2011; hit rate 1.3% among 360,000; inhibition, % at 3 µM;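 active = percent inhibition above its own plate's cutoff, namely the mean of that plate's compound wells plus 3 SD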;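 note: peak over basal fluorescence ratio during 140 s after agonist addition; 0% = ACh EC80 plus DMSO and 100% = DMSO alone without agonist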
CHRM1 PAM: human M1 muscarinic receptor positive allosteric modulators, primary screen, CHO-K1 cells, Fluo-8 calcium fluorescence, 1536-well; Muscarinic acetylcholine receptor M1 (Homo sapiens), P11229; activation, % at 3 µM; CHO-K1 hM1, ACh EC20; 0% = ACh EC20, 100% = maximal ACh; hit rate 0.088% among 360,000; in the data active = activation above about 19%, passing the limit was not always enough
CHO-K1 Ca antag: nonselective inhibitor or artifact in parental CHO-K1 cells. ATP-induced calcium, Fluo-8 fluorescence. inhibition, % at 3 µM. hit rate 0.6% among 360,000;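 active = inhibition above a per-plate cutoff, the plate's mean sample inhibition plus 3 SD, cut at about 24% in these data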;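 note: 0% = DMSO plus EC80 ATP and 100% = DMSO alone without ATP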
CHO-K1 Ca PAM: nonselective calcium activators in parental CHO-K1 cells, primary screen, counter-screen for M1 PAM project, cell-based, Fluo-8 calcium fluorescence, full deck, 1536-well; ATP EC20; 0% at ATP EC20, 100% at ATP max; activation, % at 3 µM; hit rate 0.02% among 360,000;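 active = activation above the run cutoff, the mean activation of all test compounds plus 3 SD, cut at about 40% in these data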;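 note: peak over basal fluorescence ratio in a 140 s read after ATP addition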
An asterisk follows results filed as active.

SMILES	CHO-K1 Ca ag	M1 ag	M1 antag	CHRM1 PAM	CHO-K1 Ca antag	CHO-K1 Ca PAM
CCOC(=O)c1c(C)nc2sc(C(=O)Nc3ccc(C(C)=O)cc3)c(N)c2c1-c1ccc(OC)cc1	1.6	-2.3	37.6*	-8.8	8.0	-2.9
COc1cc(CN2CCN(C(O)(c3ccccc3)c3ccccc3)CC2)cc(OC)c1OC	1.7	-9.0	61.7*	-27.8	9.8	-5.9
C[C@H](CO)N1C[C@H](C)[C@H](CN(C)C(=O)Nc2ccnc(N3CCOCC3)c2)OCc2cnnn2CCCC1=O	0.0	-4.2	-6.1	2.0	13.1	15.1
OCCC1CN(Cc2cc3c(cc2Cl)OCO3)CCN1C1CCCC1 (stereo not given)	1.1	-7.5	38.3*	-18.5	9.8	0.3
CCSc1nsc(NC(=O)Nc2ccc(F)cc2F)n1	8.8	2.4	12.8	-6.5	19.7	-6.0
O=C(O)c1ccccc1C(=O)c1ccc(N2CCCC2)c([N+](=O)[O-])c1	-0.6	-6.9	-1.2	1.8	4.9	-10.3
Oc1ccccc1-c1n[nH]c(-c2ccccc2O)n1	17.3*	7.3	14.4	-8.0	-2.9	-5.0
CC(=O)c1c(C)[nH]c(C(=O)CN2CCN(S(=O)(=O)c3ccccc3[N+](=O)[O-])CC2)c1C	18.6*	0.8	3.2	-12.6	-15.2	8.7
CN1CCC(OC(=O)c2ccco2)CC1	1.0	-7.9	26.6	-16.5	0.4	-6.2
CCOC(=O)CN(C(=O)CNC(=O)c1ccco1)C(C(=O)NC1CCCC1)c1ccccc1OCC (stereo not given)	1.6	-3.2	-2.5	7.3	-0.7	14.2
CN(C)C(CNC(=O)c1cc(Br)ccc1Cl)c1ccco1 (stereo not given)	16.8*	-7.3	9.3	-5.1	8.2	-11.9
CC(Oc1ccc(C(C)(C)C)cc1)c1ccnc2nc(/N=C/N(C)C)nn12 (stereo not given)	1.6	-7.5	54.1*	-21.4	-2.4	8.7
CCCn1nc(Oc2nc(N(C)C)nc(N(C)C)n2)ccc1=O	-0.1	-0.6	12.8	-1.3	18.6	-14.2
C[C@H]1CN([C@@H](C)CO)C(=O)c2cccc(NC(=O)Nc3ccc(C(F)(F)F)cc3)c2O[C@H]1CN(C)C	-0.3	6.0	-12.9	26.5*	1.5	2.9
CCN(CC1CCCN(CCc2cccc(OC)c2)C1)C(=O)c1ccoc1C (stereo not given)	10.9	-5.9	6.9	-5.4	13.7	-1.3
CC1CN(Cc2ccccc2)c2ccccc2NC1=S (stereo not given)	-0.5	-8.1	11.2	-13.0	19.2	-12.5
COc1ccc(-c2cc(C(=O)N3CCN(c4ncccn4)CC3)c3ccccc3n2)cc1OC	6.4	-3.2	24.7	-8.3	0.7	1.1
CN(Cc1ccccc1)C(=O)c1cccc(NC(=O)Cc2cccc([N+](=O)[O-])c2)c1	8.6	-12.1	33.1*	-26.0	-9.6	-4.9
COc1ccc(NC(=O)C2(N(CC(C)C)C(=O)Cn3nnnc3N)CCCCC2)cc1	0.1	-4.2	10.7	-4.6	24.7*	-7.8
CCOC(=O)C1CCCN(C(=O)/C(=C/c2ccco2)NC(=O)c2ccccc2)C1 (stereo not given)	0.3	48.2*	10.7	-12.1	-8.1	16.7
COCCN1CCN(C(=O)c2cc(COc3ccc(Cl)cc3OC)on2)CC1	0.6	-2.3	-17.7	17.6	-5.0	-0.4
CCOc1cc(/C=C(/C#N)c2nc3ccccc3[nH]2)ccc1OCc1ccc(C(=O)O)o1	0.3	-3.9	-7.2	3.4	-29.5	8.3
COCCOC(=O)c1[nH]c2c(c1C)C(=O)CC(c1ccc(N(C)C)cc1)C2 (stereo not given)	16.5*	4.9	-4.3	-5.5	6.2	5.5
CC(=O)c1sc(NC(=O)C2(F)C(F)(F)C(F)(F)C(F)(F)C(F)(F)C2(F)F)nc1C	12.6	3.4	11.1	-6.3	25.6*	1.9
